The source of these data is ChEMBL document CHEMBL4513146, “CO-ADD screening of Karazin Kharkiv National University (Ukraine) compounds”.

One assay concerns Klebsiella pneumoniae. Particulars: Concentration 32 ug.mL-1;; ASSAY_TEST Inhibition of Bacterial Growth; detection method Absorption (OD600); MEDIA CAMHB; plate type 384well; NBS; CORNING #3640; time 18 hr.
A further assay deals with Candida albicans. Conditions: Concentration 32 ug.mL-1; ASSAY_TEST Inhibition of Fungal Growth; detection method Absorption (OD530).
For the next assay, the system named is Cryptococcus neoformans. Conditions: Concentration 32 ug.mL-1; ASSAY_TEST Inhibition of Fungal Growth; detection method Resazurin; Absorption (OD600-OD570); plate type 384well; NBS; CORNING #3640.

Structures are written as SMILES. Results with a measured potency or affinity are listed apart.

On to `COc1ccc(NC(=O)c2ccc3nn(CC(=O)Nc4cc(Cl)ccc4OC)c(=O)n3c2)cc1`, for which the Inhibition (commonly the change of the read-out against control, counted positive when it falls) in the assay on Klebsiella pneumoniae is reported as 1.5%; in the assay with Candida albicans, 2.28%; with Cryptococcus neoformans, -8.79%.
For `COc1ccc(-c2noc(Cn3nc4ccc(-c5ccccc5)nn4c3=O)n2)cc1OC` the same measures were 11.35%, 4.81% and -11.77%.
Take `CCN(CCCNC(=O)CCc1nnc2ccc(-c3ccc(C)c(C)c3)nn12)c1ccccc1`: the Inhibition with Klebsiella pneumoniae is 13.51%; in the assay with Candida albicans, 13.02%; in the assay with Cryptococcus neoformans, -7.8%.
In the case of `CCOc1ccc(N(Cc2cccc(F)c2)S(=O)(=O)c2ccc3nncn3c2)cc1`, the Inhibition with Klebsiella pneumoniae is given as 6.73%; with Candida albicans, 1.76%; with Cryptococcus neoformans, -4.27%.
For the compound `Cc1cccc(C)c1NC(=O)Cn1nc2c(Sc3cccc(F)c3)nccn2c1=O`, the Inhibition in the assay with Klebsiella pneumoniae is reported as 4.53%; in the assay on Candida albicans, -1.35%; with Cryptococcus neoformans it was -4.17%.
In the same order, the values of `CCOc1ccc(-n2ccn3c(SCC(=O)Nc4ccccc4C(F)(F)F)nnc3c2=O)cc1` are 17.14%, 2.4% and -14.22%.
With `O=S(=O)(c1ccc2nncn2c1)N(Cc1cc(F)cc(F)c1)c1ccc(F)c(F)c1`, the values for the Inhibition with Klebsiella pneumoniae, in the assay with Candida albicans and in the assay with Cryptococcus neoformans were 12.12%, 1.89% and -12.17%, respectively.
In the same order, the values of `Cc1ccc(-c2ccc3nn(Cc4cccc(Br)c4)c(=O)n3n2)cc1C` are 14.87%, 0.19% and -18.95%.
As for `CCCCn1c(=O)c2sccc2n2c(CCC(=O)NC(C)C34CC5CC(CC(C5)C3)C4)nnc12` (stereo unspecified), the Inhibition with Klebsiella pneumoniae is recorded as 12.08%; in the assay on Candida albicans it was -2.51%; in the assay on Cryptococcus neoformans, -27.66%.
In the same order, the values of `Cc1nnc2ccc(S(=O)(=O)N(Cc3cccc(F)c3)c3ccc(Cl)cc3)cn12` are 10.33%, -0.68% and -10.1%.
With `CC(C)CCn1c(=O)c2ccc(C(=O)NC3CCCC3)cc2n2c(=O)n(CC#N)nc12`, the values for the Inhibition in the assay on Klebsiella pneumoniae, in the assay on Candida albicans and in the assay with Cryptococcus neoformans were 12.37%, 2.41% and -21.13%, respectively.
For `O=S(=O)(c1ccc2nncn2c1)N(Cc1cccc(Cl)c1)c1ccccc1` the same measures were 4.69%, -1.59% and -11.03%.
Take `Cc1cc(C)cc(NC(=O)CSc2nnc3c(=O)n(-c4ccc(Br)cc4)ccn23)c1`: the Inhibition in the assay with Klebsiella pneumoniae is given as 11.44%; with Candida albicans it was 6.21%; in the assay with Cryptococcus neoformans, -22.2%.
Regarding `COC(=O)c1cccc(NC(=O)Cn2nc3c(Sc4ccc(C)cc4C)nccn3c2=O)c1`, the Inhibition in the assay on Klebsiella pneumoniae is reported as 13.86%; in the assay on Candida albicans, -2.57%; with Cryptococcus neoformans, -30.13%.
Take `COc1cccc(NC(=O)Cn2nc3c4c5c(sc4ncn3c2=O)CCCC5)c1`: the Inhibition in the assay on Klebsiella pneumoniae was 10.28%; in the assay on Candida albicans it was 6.83%; in the assay on Cryptococcus neoformans it was -22.51%.
For `Cc1nnc2c(=O)n(CC(=O)Nc3ccc(Br)cc3)c3ccccc3n12` the same measures were 3.12%, 2.53% and -1.52%.
For `Cc1cccc(Sc2nccn3c(=O)n(CC(=O)N4CCN(c5ccc(F)cc5)CC4)nc23)c1` the same measures were -8.7%, 3.19% and -30.97%.
With `O=C(CSc1nnc2c(=O)n(-c3ccc(Br)cc3)ccn12)Nc1cccc(Cl)c1`, the Inhibition in the assay with Klebsiella pneumoniae was 6.37%; in the assay on Candida albicans, 6.02%; in the assay with Cryptococcus neoformans, -15.78%.
Take `Cc1ccc(C)c(-c2cc3c4nnc(CCC(=O)NCCc5ccc(Cl)cc5)n4ccn3n2)c1`: the values for the Inhibition in the assay on Klebsiella pneumoniae, in the assay on Candida albicans and in the assay with Cryptococcus neoformans were 12.88%, 1.56% and -40.65%, respectively.
For `O=C(Cn1nc2ccc(Sc3cccc(F)c3)nn2c1=O)Nc1ccc(Cl)cc1` the same measures were -0.35%, 14.09% and -7.49%.
For `Cc1ccccc1Cn1nc2c(=O)n(-c3cccc(Cl)c3C)ccn2c1=O` the same measures were 2.06%, 0.54% and -12.78%.
For `COc1ccc(N2CCN(C(=O)Cn3nc4ccc(-c5ccccc5)nn4c3=O)CC2)cc1` the same measures were 3.53%, -1.43% and -4.25%.
For the compound `COC(=O)c1ccccc1NC(=O)Cn1nc2c3cc(-c4ccc(Cl)cc4)nn3ccn2c1=O`, the Inhibition in the assay with Klebsiella pneumoniae was 3.97%; in the assay with Candida albicans, 0.23%; in the assay on Cryptococcus neoformans, -15.71%.
For `Cc1cccc(NC(=O)CSc2nnc3c4cc(-c5ccccc5)nn4ccn23)c1C` the same measures were 7.23%, 5.25% and -12.53%.
With `CC(C)CCn1c(=O)c2ccccc2n2c(=O)n(CC#N)nc12`, the Inhibition with Klebsiella pneumoniae is 17.73%; in the assay on Candida albicans, 2.65%; in the assay on Cryptococcus neoformans it was -29.58%.
`Cc1cccc(CN(c2cc(C)cc(C)c2)S(=O)(=O)c2cccn3c(C)nnc23)c1`: the Inhibition in the assay with Klebsiella pneumoniae is reported as 4.64%; in the assay on Candida albicans, 1.12%; in the assay on Cryptococcus neoformans, -10.57%.
In the same order, the values of `CCC(Sc1nnc2c(=O)n(-c3cccc(OC)c3)ccn12)C(=O)Nc1cc(OC)cc(OC)c1` (stereo unspecified) are 9.6%, -0.37% and -13.16%.
